Source: PubChem BioAssay AID1159580 (chemical genetic matrix, 2015)
Screen size: about 5,500 compounds; about 2,000 (36%) were called active. Roughly 18% stayed inconclusive and do not appear here. Rule as the data show it: active = normalized growth mostly below about 0.91 (no sharp cut-off); inconclusive = no clear call, values can overlap the other calls; inactive = mostly above about 0.92. The list shows a part of the results.

Assay: chemical genetic growth profiling, strain panel (AID 1159580);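 also: tested at 20 µM; growth read once vehicle control cultures reached saturation at 30 °C; 1 = growth at the plate median or of vehicle wells; lower values mean less growth of the strain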
Conditions: growth OD

Measured: normalized growth

NC(=O)NCCCC(N)C(=O)O (configuration not stated)
inactive: S. cerevisiae deletion strains, locus YJR075W, strain HOC1, active compounds read low 1.03 | S. cerevisiae deletion strains, locus YKL009W, strain mrt4, active compounds read low 0.984 | S. cerevisiae deletion strains, locus YKL068W, active compounds read low 0.999 | S. cerevisiae deletion strains, locus YKL085W, strain MDH1 (second series), active compounds read low 1 | S. cerevisiae deletion strains, locus YKL085W, strain MDH1, active compounds read low 1 | S. cerevisiae deletion strains, locus YKL160W, strain elf1, active compounds read low 0.979 | S. cerevisiae deletion strains, locus YKL190W, strain CNB1, active compounds read low 1.02 | S. cerevisiae deletion strains, locus YKR001C, strain vps1, active compounds read low 1 | S. cerevisiae deletion strains, locus YKR026C, strain gcn3, active compounds read low 1 | S. cerevisiae deletion strains, locus YKR091W, strain srl3, active compounds read low 0.997 | S. cerevisiae deletion strains, locus YLL001W, strain dnm1, active compounds read low 1 | S. cerevisiae deletion strains, locus YLL026W, active compounds read low 1.01 | S. cerevisiae deletion strains, locus YLL041C, strain sdh2, active compounds read low 0.987 | S. cerevisiae deletion strains, locus YLR027C, strain aat2, active compounds read low 0.996 | S. cerevisiae deletion strains, locus YLR039C, strain RIC1, active compounds read low 1.03 | S. cerevisiae deletion strains, locus YLR058C, strain SHM2, active compounds read low 1.02 | S. cerevisiae deletion strains, locus YLR102C, strain apc9, active compounds read low 0.997 | S. cerevisiae deletion strains, locus YLR113W, strain HOG1, active compounds read low 1.02 | S. cerevisiae deletion strains, locus YLR221C, strain rsa3, active compounds read low 0.971 | S. cerevisiae deletion strains, locus YLR258W, strain gsy2, active compounds read low 1.03 | S. cerevisiae deletion strains, locus YLR262C, strain YPT6 (second series), active compounds read low 1 | S. cerevisiae deletion strains, locus YLR262C, strain YPT6, active compounds read low 1.04 | S. cerevisiae deletion strains, locus YLR268W, strain sec22, active compounds read low 0.989 | S. cerevisiae deletion strains, locus YLR320W, strain mms22, active compounds read low 1.03 | S. cerevisiae deletion strains, locus YLR330W, strain CHS5, active compounds read low 1.01 | S. cerevisiae deletion strains, locus YLR342W, strain FKS1 (second series), active compounds read low 1.01 | S. cerevisiae deletion strains, locus YLR342W, strain FKS1, active compounds read low 1.01 | S. cerevisiae deletion strains, locus YLR357W, strain rsc2, active compounds read low 1.01 | S. cerevisiae deletion strains, locus YLR370C, strain arc18, active compounds read low 0.987 | S. cerevisiae deletion strains, locus YLR371W, strain rom2, active compounds read low 0.995 | S. cerevisiae deletion strains, locus YLR384C, strain iki3, active compounds read low 1 | S. cerevisiae deletion strains, locus YLR418C, strain cdc73, active compounds read low 0.989 | S. cerevisiae deletion strains, locus YML016C, strain PPZ1, active compounds read low 1.02 | S. cerevisiae deletion strains, locus YML032C, strain rad52, active compounds read low 0.999 | S. cerevisiae deletion strains, locus YML120C, strain ndi1, active compounds read low 0.962 | S. cerevisiae deletion strains, locus YML124C, strain tub3, active compounds read low 0.989 | S. cerevisiae deletion strains, locus YMR058W, strain fet3, active compounds read low 0.983 | S. cerevisiae deletion strains, locus YMR078C, strain ctf18, active compounds read low 0.992 | S. cerevisiae deletion strains, locus YMR125W, strain sto1, active compounds read low 1.01 | S. cerevisiae deletion strains, locus YMR129W, active compounds read low 0.991 | S. cerevisiae deletion strains, locus YMR205C, strain PFK2, active compounds read low 1.05 | S. cerevisiae deletion strains, locus YMR223W, strain ubp8, active compounds read low 0.998 | S. cerevisiae deletion strains, locus YMR231W, strain pep5, active compounds read low 1.01 | S. cerevisiae deletion strains, locus YMR263W, strain SAP30, active compounds read low 1.02 | S. cerevisiae deletion strains, locus YMR307W, strain GAS1, active compounds read low 1.02 | S. cerevisiae deletion strains, locus YNL067W, strain RPL9B, active compounds read low 1.04 | S. cerevisiae deletion strains, locus YNL071W, strain lat1, active compounds read low 0.999 | S. cerevisiae deletion strains, locus YNL128W, strain TEP1, active compounds read low 1.04 | S. cerevisiae deletion strains, locus YNL153C, strain GIM3, active compounds read low 1.02 | S. cerevisiae deletion strains, locus YNL183C, strain NPR1, active compounds read low 0.963 | S. cerevisiae deletion strains, locus YNL209W, strain ssb2, active compounds read low 1 | S. cerevisiae deletion strains, locus YNL233W, strain BNI4, active compounds read low 1.02 | S. cerevisiae deletion strains, locus YNL248C, strain rpa49, active compounds read low 0.941 | S. cerevisiae deletion strains, locus YNL250W, strain rad50, active compounds read low 1 | S. cerevisiae deletion strains, locus YNL271C, strain bni1, active compounds read low 0.992 | S. cerevisiae deletion strains, locus YNL298W, strain CLA4, active compounds read low 1.01 | S. cerevisiae deletion strains, locus YNL307C, strain MCK1, active compounds read low 0.981 | S. cerevisiae deletion strains, locus YNL322C, strain KRE1 (second series), active compounds read low 0.988 | S. cerevisiae deletion strains, locus YNL322C, strain KRE1, active compounds read low 1.02 | S. cerevisiae deletion strains, locus YNR049C, strain mso1, active compounds read low 1 | S. cerevisiae deletion strains, locus YNR052C, strain pop2, active compounds read low 1 | S. cerevisiae deletion strains, locus YOL006C, strain TOP1, active compounds read low 1.04 | S. cerevisiae deletion strains, locus YOL012C, strain htz1 1.42 | S. cerevisiae deletion strains, locus YOL147C, strain pex11, active compounds read low 0.994 | S. cerevisiae deletion strains, locus YOR001W, strain rrp6, active compounds read low 0.958 | S. cerevisiae deletion strains, locus YOR061W, strain CKA2, active compounds read low 1.03 | S. cerevisiae deletion strains, locus YOR069W, strain VPS5, active compounds read low 1.01 | S. cerevisiae deletion strains, locus YOR070C, strain gyp1, active compounds read low 0.999 | S. cerevisiae deletion strains, locus YOR080W, strain dia2, active compounds read low 1.01 | S. cerevisiae deletion strains, locus YOR083W, strain WHI5, active compounds read low 0.958 | S. cerevisiae deletion strains, locus YOR106W, strain vam3, active compounds read low 0.978 | S. cerevisiae deletion strains, locus YOR136W, strain idh2, active compounds read low 0.988 | S. cerevisiae deletion strains, locus YOR144C, strain elg1, active compounds read low 0.993 | S. cerevisiae deletion strains, locus YOR184W, strain ser1, active compounds read low 0.99 | S. cerevisiae deletion strains, locus YOR231W, strain MKK1, active compounds read low 0.991 | S. cerevisiae deletion strains, locus YOR265W, strain rbl2, active compounds read low 0.998 | S. cerevisiae deletion strains, locus YOR270C, strain vph1, active compounds read low 0.964 | S. cerevisiae deletion strains, locus YOR290C, strain snf2, active compounds read low 1 | S. cerevisiae deletion strains, locus YOR316C, strain cot1, active compounds read low 0.996 | S. cerevisiae deletion strains, locus YPL051W, strain arl3, active compounds read low 0.981 | S. cerevisiae deletion strains, locus YPL055C, strain LGE1, active compounds read low 1.07 | S. cerevisiae deletion strains, locus YPL078C, strain atp4, active compounds read low 0.949 | S. cerevisiae deletion strains, locus YPL106C, strain sse1, active compounds read low 1.03 | S. cerevisiae deletion strains, locus YPL240C, strain hsp82, active compounds read low 0.988 | S. cerevisiae deletion strains, locus YPL241C, strain CIN2, active compounds read low 1.01 | S. cerevisiae deletion strains, locus YPL256C, strain CLN2, active compounds read low 0.988 | S. cerevisiae deletion strains, locus YPR119W, strain clb2, active compounds read low 0.995 | S. cerevisiae deletion strains, locus YPR141C, strain kar3, active compounds read low 1 | S. cerevisiae deletion strains, locus YPR163C, strain tif3, active compounds read low 0.989 | S. cerevisiae deletion strains, locus YPR167C, strain met16, active compounds read low 0.995 | S. cerevisiae deletion strains, strain wtn01, active compounds read low 0.986 | S. cerevisiae strains, strain wild type, active compounds read low 1.01
